Measured values as given in PubChem BioAssay (Tox21).
Results filed as inconclusive are left out. A call without a number means that no potency is given here. The source made the active and inactive calls. Calls come from the whole dose curve; as a rule, active = well fitted curve in the direction sought with a large enough effect in the repeat runs; inconclusive = weak or mixed curves; inactive = no such curve, though single readings can be large; an effect the other way counts as inactive or inconclusive.

Key:
[1] = target: Cytochrome P450 1A2 (Homo sapiens) (UniProt P05177); assay: Cytochrome P450 Family 1 Subfamily A Member 2 (CYP1A2) small molecule antagonists: luciferase reporter qHTS assay (AID 1671199); settings: P450-Glo CYP1A2 enzyme, luciferin luminescence, 1 h; series mostly up to 53 µM
Chain of Cytochrome P450 1A2 (Homo sapiens) (P05177 whole entry, looked up): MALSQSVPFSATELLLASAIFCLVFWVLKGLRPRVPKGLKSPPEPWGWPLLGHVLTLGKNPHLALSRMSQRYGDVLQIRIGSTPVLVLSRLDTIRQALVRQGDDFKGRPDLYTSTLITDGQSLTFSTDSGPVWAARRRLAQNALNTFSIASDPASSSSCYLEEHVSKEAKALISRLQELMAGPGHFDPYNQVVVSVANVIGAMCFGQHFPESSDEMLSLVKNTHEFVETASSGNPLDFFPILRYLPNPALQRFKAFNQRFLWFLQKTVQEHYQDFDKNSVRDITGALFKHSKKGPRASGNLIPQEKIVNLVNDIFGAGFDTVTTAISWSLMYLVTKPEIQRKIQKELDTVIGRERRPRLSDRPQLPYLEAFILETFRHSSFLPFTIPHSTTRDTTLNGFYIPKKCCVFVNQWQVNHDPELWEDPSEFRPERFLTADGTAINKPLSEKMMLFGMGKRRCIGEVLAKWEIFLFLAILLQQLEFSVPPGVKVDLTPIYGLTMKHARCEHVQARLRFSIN
How it was run: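 P450-Glo CYP1A2, 1536-well qHTS: enzyme/proluciferin substrate + cpd (DMSO), 10 min RT; NADPH regen, 1 h RT; detection reagent, 20 min; luminescence, RLU.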

[2] = target: Voltage-gated inwardly rectifying potassium channel KCNH2 (Homo sapiens) (UniProt Q12809); assay: Human Ether-a-go-go-Related Gene (hERG) channel small molecule antagonists: fluorescence cell-based qHTS assay (AID 1671200); settings: hERG-U2OS cells, FluxOR thallium flux fluorescence; series mostly up to 76.8 µM
Chain of Voltage-gated inwardly rectifying potassium channel KCNH2 (Homo sapiens) (Q12809 whole entry, looked up): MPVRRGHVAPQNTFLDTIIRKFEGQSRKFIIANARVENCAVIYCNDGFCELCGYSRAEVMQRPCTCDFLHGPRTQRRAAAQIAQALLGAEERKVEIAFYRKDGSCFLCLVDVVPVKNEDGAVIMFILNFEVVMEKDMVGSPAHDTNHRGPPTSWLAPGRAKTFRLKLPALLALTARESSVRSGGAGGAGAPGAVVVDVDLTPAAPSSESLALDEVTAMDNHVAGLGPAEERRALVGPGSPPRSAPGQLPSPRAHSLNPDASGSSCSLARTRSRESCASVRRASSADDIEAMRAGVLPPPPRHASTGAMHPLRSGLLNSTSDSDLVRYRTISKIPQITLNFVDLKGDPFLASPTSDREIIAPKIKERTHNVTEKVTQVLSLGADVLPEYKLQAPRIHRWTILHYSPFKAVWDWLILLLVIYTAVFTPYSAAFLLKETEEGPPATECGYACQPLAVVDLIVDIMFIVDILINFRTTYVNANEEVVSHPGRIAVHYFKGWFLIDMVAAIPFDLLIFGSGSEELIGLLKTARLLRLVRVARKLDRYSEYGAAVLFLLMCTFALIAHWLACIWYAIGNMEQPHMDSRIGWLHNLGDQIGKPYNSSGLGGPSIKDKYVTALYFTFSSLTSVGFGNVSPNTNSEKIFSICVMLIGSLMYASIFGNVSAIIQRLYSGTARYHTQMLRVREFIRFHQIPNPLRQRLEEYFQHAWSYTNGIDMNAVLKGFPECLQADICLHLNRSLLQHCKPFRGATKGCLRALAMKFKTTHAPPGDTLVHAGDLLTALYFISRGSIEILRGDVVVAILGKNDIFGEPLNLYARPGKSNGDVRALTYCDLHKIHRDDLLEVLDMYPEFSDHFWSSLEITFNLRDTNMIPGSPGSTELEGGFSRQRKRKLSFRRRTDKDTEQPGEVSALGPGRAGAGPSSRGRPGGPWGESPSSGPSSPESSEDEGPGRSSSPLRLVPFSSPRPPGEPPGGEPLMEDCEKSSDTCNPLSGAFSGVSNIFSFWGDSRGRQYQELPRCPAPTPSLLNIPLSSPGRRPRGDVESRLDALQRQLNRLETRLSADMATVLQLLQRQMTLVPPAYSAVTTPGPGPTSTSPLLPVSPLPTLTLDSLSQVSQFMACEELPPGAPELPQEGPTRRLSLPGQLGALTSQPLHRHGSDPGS
How it was run: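 Kinetic two-minute fluorescence traces, sampled at 1 s, were collected following thallium stimulus of U2OS cells (1000 per well) that had been cultured overnight at 37 C and loaded with FluxOR II.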

[3] = target: Cytochrome P450 3A4 (Homo sapiens) (UniProt P08684); assay: Cytochrome P450 Family 3 Subfamily A Member 4 (CYP3A4) small molecule antagonists: luciferase reporter qHTS assay (AID 1671201); settings: P450-Glo CYP3A4 enzyme, luciferin luminescence, 1 h; series mostly up to 115 µM
Chain of Cytochrome P450 3A4 (Homo sapiens) (P08684 whole entry, looked up): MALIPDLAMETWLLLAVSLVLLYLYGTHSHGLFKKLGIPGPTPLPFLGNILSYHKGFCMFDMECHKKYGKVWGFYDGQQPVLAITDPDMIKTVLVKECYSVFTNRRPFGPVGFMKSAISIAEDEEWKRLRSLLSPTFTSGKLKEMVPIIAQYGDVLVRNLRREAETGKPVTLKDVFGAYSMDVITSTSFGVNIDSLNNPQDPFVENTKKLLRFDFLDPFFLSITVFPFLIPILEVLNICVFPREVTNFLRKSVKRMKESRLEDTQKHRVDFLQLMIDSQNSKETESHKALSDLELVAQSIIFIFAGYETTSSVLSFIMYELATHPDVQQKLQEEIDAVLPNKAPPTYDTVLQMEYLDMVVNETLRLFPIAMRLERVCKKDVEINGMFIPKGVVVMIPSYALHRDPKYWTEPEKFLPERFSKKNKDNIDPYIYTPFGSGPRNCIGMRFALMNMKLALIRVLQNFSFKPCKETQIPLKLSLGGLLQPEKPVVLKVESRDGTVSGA
How it was run: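 Proluciferin-to-luciferin conversion by CYP3A4, NADPH-regenerated, 1 h RT; luminescence read as RLU. Ketoconazole as control.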
Note: nearly all actives have a fitted effect of over 50% in size.
Potency is the fitted concentration of half-maximal effect.

SMILES	Potency [1]	Potency [2]	Potency [3]
Nc1ccc([N+](=O)[O-])c(C(F)(F)F)c1	11 µM (active)	inactive	inactive
CN1CCC(N(Cc2cccs2)c2ccccc2)CC1	inactive	2.68 µM (active)	inactive
CCCCCCCCCCCC(=O)OC[C@@H](O)[C@H]1OC[C@H](OCCO)[C@H]1OCCO	inactive	inactive	17.4 µM (active)
CCCCCC[C@@H](O)C/C=C\CCCCCCCC(=O)OC	35.7 µM (active)	inactive	inactive
Brc1c2ccccc2cc2ccccc12	0.639 µM (active)	inactive	18 µM (active)
CN(C)c1ccc(C(c2ccccc2)c2ccc(N(C)C)cc2)cc1	14.2 µM (active)	inactive	4.48 µM (active)
